The values that follow come from publication PMC7862700, “An all-to-all approach to the identification of sequence-specific readers for epigenetic DNA modifications on cytosine”.

What all share (experiment): DAPPL (digital affinity profiling via proximity ligation, sequencing); 10 mM Tris-HCl pH 7.5, 50 mM NaCl, 1 mM DTT, 4% glycerol, room temperature, 30 min; GST-TFs on glutathione beads, 16-mer random dsDNA library, 0.1% formaldehyde crosslink after washing; high values mean tight binding
Holding throughout (conditions): protein: recombinant; tags: N-terminal GST; dsDNA, one strand shown

The target in assay [1] is T1, ERF (Homo sapiens, UniProt P50548 1-548).
T1 sequence: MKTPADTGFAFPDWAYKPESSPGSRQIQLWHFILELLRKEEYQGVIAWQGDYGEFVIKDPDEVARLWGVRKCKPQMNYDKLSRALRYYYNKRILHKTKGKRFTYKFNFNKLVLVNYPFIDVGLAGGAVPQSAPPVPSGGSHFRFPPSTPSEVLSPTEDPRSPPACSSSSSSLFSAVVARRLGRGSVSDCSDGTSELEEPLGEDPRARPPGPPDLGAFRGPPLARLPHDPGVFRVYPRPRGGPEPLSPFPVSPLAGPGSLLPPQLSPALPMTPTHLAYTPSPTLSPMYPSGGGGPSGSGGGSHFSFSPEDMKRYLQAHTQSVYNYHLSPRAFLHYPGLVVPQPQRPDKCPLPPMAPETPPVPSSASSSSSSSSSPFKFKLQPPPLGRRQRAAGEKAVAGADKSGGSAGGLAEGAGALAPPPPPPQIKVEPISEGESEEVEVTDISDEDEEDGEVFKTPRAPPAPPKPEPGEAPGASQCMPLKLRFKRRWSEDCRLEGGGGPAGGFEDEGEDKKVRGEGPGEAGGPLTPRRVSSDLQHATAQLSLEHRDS
In a few lines: (§1)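 A tag-only sample was pooled with DNA-barcoded human transcription factors that had been expressed in yeast as GST fusions and captured on glutathione beads. The pools were incubated for 30 min at room temperature with 200 nmole of a random double-stranded 16-mer DNA library in Tris/NaCl/DTT/glycerol buffer, then washed, crosslinked with 0.1% formaldehyde, proximity-ligated (BsaI/T4 ligase, 1 h, 37 °C), PCR-amplified and sequenced on an Illumina NextSeq500. Binding signal is each hexamer's read frequency for a factor divided by its frequency for the tag-only sample.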

For assay [2], the target named is T2, ETV3L (Homo sapiens, UniProt Q6ZN32 1-361).
T2 sequence: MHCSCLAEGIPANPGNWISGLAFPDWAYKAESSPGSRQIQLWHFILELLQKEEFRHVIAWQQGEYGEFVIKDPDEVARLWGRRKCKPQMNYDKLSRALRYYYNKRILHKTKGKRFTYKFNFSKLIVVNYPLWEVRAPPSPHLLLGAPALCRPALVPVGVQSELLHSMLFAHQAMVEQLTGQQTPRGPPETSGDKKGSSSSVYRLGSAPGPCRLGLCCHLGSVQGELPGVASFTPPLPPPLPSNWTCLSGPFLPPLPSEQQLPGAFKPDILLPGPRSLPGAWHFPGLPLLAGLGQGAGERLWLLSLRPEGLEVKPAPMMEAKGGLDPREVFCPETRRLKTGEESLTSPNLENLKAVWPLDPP
In a few lines: as §1

The target of assay [3] is T3, ETS2 (Homo sapiens, UniProt P15036 1-469).
T3 sequence: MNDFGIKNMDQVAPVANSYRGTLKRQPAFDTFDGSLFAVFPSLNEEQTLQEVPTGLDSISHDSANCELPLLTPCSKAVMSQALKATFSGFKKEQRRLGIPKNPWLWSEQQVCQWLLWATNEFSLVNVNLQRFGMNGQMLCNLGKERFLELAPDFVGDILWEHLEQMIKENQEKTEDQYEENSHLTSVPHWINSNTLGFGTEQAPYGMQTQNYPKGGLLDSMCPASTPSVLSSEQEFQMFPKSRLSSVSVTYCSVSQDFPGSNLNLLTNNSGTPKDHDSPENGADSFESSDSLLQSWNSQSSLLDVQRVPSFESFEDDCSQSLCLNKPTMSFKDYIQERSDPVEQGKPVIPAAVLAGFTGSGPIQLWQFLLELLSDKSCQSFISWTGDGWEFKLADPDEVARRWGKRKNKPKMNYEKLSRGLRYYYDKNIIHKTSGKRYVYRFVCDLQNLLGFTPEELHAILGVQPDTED
In a few lines:
as §1

The target of assay [4] is T4, SPDEF (Homo sapiens, UniProt O95238 1-335).
T4 sequence: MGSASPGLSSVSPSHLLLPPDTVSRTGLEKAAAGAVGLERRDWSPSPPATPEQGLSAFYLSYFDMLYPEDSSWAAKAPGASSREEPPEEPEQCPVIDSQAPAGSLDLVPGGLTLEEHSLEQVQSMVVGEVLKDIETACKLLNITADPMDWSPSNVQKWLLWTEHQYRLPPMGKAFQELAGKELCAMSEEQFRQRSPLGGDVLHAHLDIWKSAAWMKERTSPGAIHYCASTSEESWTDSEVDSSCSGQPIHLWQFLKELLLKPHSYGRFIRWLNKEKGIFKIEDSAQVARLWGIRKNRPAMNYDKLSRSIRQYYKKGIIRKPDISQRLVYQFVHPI
In a few lines:
as §1

The target of assay [5] is T5, ETV7 (Homo sapiens, UniProt Q9Y603 1-341).
T5 sequence: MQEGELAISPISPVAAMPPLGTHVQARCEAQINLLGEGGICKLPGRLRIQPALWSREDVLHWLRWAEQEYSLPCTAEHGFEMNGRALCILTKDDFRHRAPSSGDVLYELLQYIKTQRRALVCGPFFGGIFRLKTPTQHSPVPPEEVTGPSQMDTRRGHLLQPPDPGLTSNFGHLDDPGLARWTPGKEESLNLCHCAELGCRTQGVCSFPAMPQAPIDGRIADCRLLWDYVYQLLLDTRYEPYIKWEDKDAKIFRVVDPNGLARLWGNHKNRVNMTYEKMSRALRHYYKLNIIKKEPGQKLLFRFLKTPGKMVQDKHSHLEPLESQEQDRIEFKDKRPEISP
In a few lines:
as §1

For assay [6], the target named is T6, ELF5 (Homo sapiens, UniProt Q9UKW6-2 1-255).
T6 sequence: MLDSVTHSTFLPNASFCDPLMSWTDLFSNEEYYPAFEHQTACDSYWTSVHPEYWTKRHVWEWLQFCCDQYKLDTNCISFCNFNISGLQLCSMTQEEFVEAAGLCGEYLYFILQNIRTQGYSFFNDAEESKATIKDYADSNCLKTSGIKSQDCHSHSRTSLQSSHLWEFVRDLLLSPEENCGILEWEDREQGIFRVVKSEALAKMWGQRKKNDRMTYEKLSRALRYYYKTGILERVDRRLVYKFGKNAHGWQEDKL
The method in brief: as §1

Assay [7] has as its target T7, ETV3 (Homo sapiens, UniProt P41162-2 1-143).
T7 sequence: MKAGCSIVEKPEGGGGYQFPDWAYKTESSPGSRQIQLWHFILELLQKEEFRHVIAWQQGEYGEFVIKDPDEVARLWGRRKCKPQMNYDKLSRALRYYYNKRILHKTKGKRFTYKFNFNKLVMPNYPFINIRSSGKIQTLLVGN
In a few lines:
as §1

For assay [8], the target named is ETV6 (Homo sapiens, UniProt P41212 1-452). In a few lines:
as §1

Chain of ETV6 (P41212 whole entry): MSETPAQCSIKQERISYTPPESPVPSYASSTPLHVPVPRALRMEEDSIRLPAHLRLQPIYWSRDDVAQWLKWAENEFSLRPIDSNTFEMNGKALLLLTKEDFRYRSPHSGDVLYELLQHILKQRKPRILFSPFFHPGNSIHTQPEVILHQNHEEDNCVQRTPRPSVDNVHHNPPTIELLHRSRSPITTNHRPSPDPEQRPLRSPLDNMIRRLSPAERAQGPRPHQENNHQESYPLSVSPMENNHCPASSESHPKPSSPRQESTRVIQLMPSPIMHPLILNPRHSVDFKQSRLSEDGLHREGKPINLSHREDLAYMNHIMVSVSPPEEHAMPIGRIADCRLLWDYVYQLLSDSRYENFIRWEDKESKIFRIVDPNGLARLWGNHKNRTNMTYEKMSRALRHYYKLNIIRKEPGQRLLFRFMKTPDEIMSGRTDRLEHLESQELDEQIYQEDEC

With CTAAAT, the binding signal in assay [1] is 1.35 fold enrichment (6-mer frequency, TF over GST control); in assay [2] it was 1.43 fold enrichment (6-mer frequency, TF over GST control); in assay [3], 1.38 fold enrichment (6-mer frequency, TF over GST control); in assay [4], 1.31 fold enrichment (6-mer frequency, TF over GST control); in assay [5], 1.34 fold enrichment (6-mer frequency, TF over GST control); in assay [6], 1.25 fold enrichment (6-mer frequency, TF over GST control). Also, the binding signal in assay [7] was 1.4 fold enrichment (6-mer frequency, TF over GST control); in assay [8], 1.3 fold enrichment (6-mer frequency, TF over GST control).

For TACCGG, the binding signal was 1.4 fold enrichment (6-mer frequency, TF over GST control) in assay [1]; 1.47 fold enrichment (6-mer frequency, TF over GST control) in assay [2]; 1.6 fold enrichment (6-mer frequency, TF over GST control) in assay [3]; 1.77 fold enrichment (6-mer frequency, TF over GST control) in assay [4]; 1.36 fold enrichment (6-mer frequency, TF over GST control) in assay [5]; 1.71 fold enrichment (6-mer frequency, TF over GST control) in assay [6]. Besides, the binding signal was 1.76 fold enrichment (6-mer frequency, TF over GST control) in assay [7] and 1.68 fold enrichment (6-mer frequency, TF over GST control) in assay [8].

Consider TGCTGA, for which the binding signal in assay [1] was 1.03 fold enrichment (6-mer frequency, TF over GST control); in assay [2], 1.05 fold enrichment (6-mer frequency, TF over GST control); in assay [3] it was 1.11 fold enrichment (6-mer frequency, TF over GST control); in assay [4] it was 1.11 fold enrichment (6-mer frequency, TF over GST control); in assay [5], 1.07 fold enrichment (6-mer frequency, TF over GST control); in assay [6], 1 fold enrichment (6-mer frequency, TF over GST control). Besides, the binding signal in assay [7] was 1.12 fold enrichment (6-mer frequency, TF over GST control); in assay [8], 1.01 fold enrichment (6-mer frequency, TF over GST control).

As for TTGCTC, the binding signal in assay [1] was 1.44 fold enrichment (6-mer frequency, TF over GST control); in assay [2], 1.28 fold enrichment (6-mer frequency, TF over GST control); in assay [3], 1.33 fold enrichment (6-mer frequency, TF over GST control); in assay [4], 1.2 fold enrichment (6-mer frequency, TF over GST control); in assay [5], 1.59 fold enrichment (6-mer frequency, TF over GST control); in assay [6] it was 1.18 fold enrichment (6-mer frequency, TF over GST control). The binding signal in assay [7] was 1.2 fold enrichment (6-mer frequency, TF over GST control); in assay [8], 1.22 fold enrichment (6-mer frequency, TF over GST control).

Regarding TGTCTC, the binding signal in assay [1] was 1.2 fold enrichment (6-mer frequency, TF over GST control); in assay [2] it was 1.3 fold enrichment (6-mer frequency, TF over GST control); in assay [3], 1.26 fold enrichment (6-mer frequency, TF over GST control); in assay [4] it was 1.33 fold enrichment (6-mer frequency, TF over GST control); in assay [5], 1.16 fold enrichment (6-mer frequency, TF over GST control); in assay [6], 1.26 fold enrichment (6-mer frequency, TF over GST control). The binding signal was 1.21 fold enrichment (6-mer frequency, TF over GST control) in assay [7] and 1.22 fold enrichment (6-mer frequency, TF over GST control) in assay [8].

For the sequence GTGACC, the binding signal in assay [1] was 1.24 fold enrichment (6-mer frequency, TF over GST control); in assay [2] it was 1.26 fold enrichment (6-mer frequency, TF over GST control); in assay [3] it was 1.25 fold enrichment (6-mer frequency, TF over GST control); in assay [4], 1.32 fold enrichment (6-mer frequency, TF over GST control); in assay [5], 1.3 fold enrichment (6-mer frequency, TF over GST control); in assay [6], 1.25 fold enrichment (6-mer frequency, TF over GST control). In addition, the binding signal in assay [7] is 1.38 fold enrichment (6-mer frequency, TF over GST control); in assay [8], 1.1 fold enrichment (6-mer frequency, TF over GST control).
